Some test systems named below: SK-MEL-2 melanoma; EKVX NSCLC; SN12C renal; TK-10 renal; ACHN renal; CAKI-1 renal; A498 renal; CCRF-CEM leukemia; MOLT-4 leukemia; SR leukemia; RPMI-8226 leukemia; OVCAR-8 ovarian; OVCAR-5 ovarian; OVCAR-4 ovarian; SK-OV-3 ovarian; IGROV1 ovarian; OVCAR-3 ovarian; HS 578T breast; NCI/ADR-RES ovarian.
Experiment in all cases: NCI-60 one-dose screen, 48 h (100 = growth as untreated, 0 = no growth, -100 = all killed)
Holding throughout (conditions): 10 µM unless noted

Structures are written as SMILES. About 83,000 compounds went through this panel and 20% of them were active in at least one assay; those are over-represented in the sample as a whole.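 In brief: 96-well plates, 48 h treatment, single concentration, percent growth endpoint.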 A number with no mark means an inactive call. Calls of active or inactive are those of the source. Rule for the calls: active = growth percent below 10; inactive = the rest.

Consider eight molecules from PubChem BioAssay (NCI).

For the molecule `N#C/C(=C\c1cn(Cc2ccccc2)c2ccccc12)C(=O)Nc1ncc(Cc2ccccc2Cl)s1`, the growth with SK-MEL-2 melanoma is 35.9%; in the test with EKVX NSCLC it was 28.7%; in the test with SN12C renal, 18.1%; with TK-10 renal, 6.29% (active); in the test with ACHN renal it was -58.4% (active); in the test with CAKI-1 renal it was -11.4% (active). The growth with A498 renal was -13.3% (active); in the test on CCRF-CEM leukemia, 37%; in the test on MOLT-4 leukemia, 61%; in the test with SR leukemia, 8.65% (active); with RPMI-8226 leukemia, 67.6%; in the test on OVCAR-8 ovarian, 6.09% (active). The growth with OVCAR-5 ovarian was -2.57% (active); with OVCAR-4 ovarian it was -74.6% (active); in the test with SK-OV-3 ovarian it was 9.54% (active); in the test on IGROV1 ovarian it was 9.54% (active); in the test with OVCAR-3 ovarian, -19.1% (active); in the test with HS 578T breast, 21.7%. For the same molecule, the growth in the test on NCI/ADR-RES ovarian is 15%.

As to `Cc1c(CN)cc(-c2ccc(Cl)cc2)n1-c1ccccc1`, the growth in the test on SK-MEL-2 melanoma was 90.2%; in the test on EKVX NSCLC, 82.6%; in the test with SN12C renal, 87.6%; in the test with TK-10 renal, 66.3%; in the test with ACHN renal, 74.7%; with CAKI-1 renal, 40.7%. The growth with A498 renal is -7.73% (active); with CCRF-CEM leukemia it was 81.7%; with MOLT-4 leukemia, 82.3%; in the test with SR leukemia, 77.5%; in the test with RPMI-8226 leukemia, 66.7%; with OVCAR-8 ovarian, 74.8%. The growth with OVCAR-5 ovarian is 80.9%; with OVCAR-4 ovarian, 40.3%; in the test with SK-OV-3 ovarian, 85.4%; with IGROV1 ovarian, 48.1%; with OVCAR-3 ovarian, 106%; in the test with HS 578T breast, 87.9%. For the same molecule, the growth with NCI/ADR-RES ovarian is 88.1%.

As for `CC(=O)Oc1ccc(OC(C)=O)c2ccccc12`, the growth with SK-MEL-2 melanoma was 113%; in the test with EKVX NSCLC, 92.3%; in the test with SN12C renal it was 85.8%; with TK-10 renal it was 103%; in the test with ACHN renal it was 75.7%; with CAKI-1 renal it was 100%. Further, the growth with A498 renal was 118%; with CCRF-CEM leukemia it was -6.08% (active); in the test with MOLT-4 leukemia, -13.9% (active); in the test on SR leukemia, 56.8%; in the test on RPMI-8226 leukemia it was 6.57% (active); with OVCAR-8 ovarian, 48.8%. Besides, the growth was 98.4% in the test on OVCAR-5 ovarian; -96.4% (active) with OVCAR-4 ovarian; 102% with SK-OV-3 ovarian; 68.5% in the test on IGROV1 ovarian; 59.7% in the test with OVCAR-3 ovarian; 109% with HS 578T breast. Also, the growth in the test on NCI/ADR-RES ovarian is 64.5%.

Turning to `O=[N+]([O-])c1ccc(-c2cn3nc(-c4c[nH]c5ccccc45)sc3n2)cc1`, the growth with SK-MEL-2 melanoma is 109%; with EKVX NSCLC it was 91.2%; in the test with SN12C renal it was 91.9%; in the test with TK-10 renal it was 102%; in the test on ACHN renal, 96.8%; in the test with CAKI-1 renal it was 91%. The growth is 85.9% with A498 renal; 90.2% in the test with CCRF-CEM leukemia; 88.6% with MOLT-4 leukemia; 93.1% with RPMI-8226 leukemia; 104% in the test on OVCAR-8 ovarian; 96.9% in the test with OVCAR-5 ovarian. Also, the growth in the test on OVCAR-4 ovarian was 88%; with SK-OV-3 ovarian, 88.3%; in the test with IGROV1 ovarian, 89%; in the test with OVCAR-3 ovarian, 109%; in the test on HS 578T breast it was 99.9%; with NCI/ADR-RES ovarian, 99.3%.

For `CCOC(=O)c1[nH]c2c(c1C)-c1[nH]c(=O)c(S(=O)(=O)c3ccccc3)cc1SC2`, the growth in the test on SK-MEL-2 melanoma was 56.4% [100 µM]; with EKVX NSCLC, 8.42% [100 µM] (active); in the test on SN12C renal it was 59.5% [100 µM]; in the test with TK-10 renal, 13.1% [100 µM]; in the test with ACHN renal it was 20.9% [100 µM]; in the test on CAKI-1 renal, 16.2% [100 µM]. Moreover, the growth was 21.4% [100 µM] with A498 renal; 52.1% [100 µM] in the test on CCRF-CEM leukemia; 57.3% [100 µM] in the test with MOLT-4 leukemia; 39.4% [100 µM] in the test with SR leukemia; 33.3% [100 µM] with RPMI-8226 leukemia; 25.3% [100 µM] in the test with OVCAR-8 ovarian. For the same molecule, the growth in the test on OVCAR-5 ovarian was 89.6% [100 µM]; with OVCAR-4 ovarian it was 5.79% [100 µM] (active); with SK-OV-3 ovarian, 59.8% [100 µM]; in the test with IGROV1 ovarian, 48.7% [100 µM]; with OVCAR-3 ovarian it was -15.1% [100 µM] (active); in the test with HS 578T breast it was 28.1% [100 µM]. Moreover, the growth in the test with NCI/ADR-RES ovarian was 59.7% [100 µM].

On to `COc1ccc(/C=C/c2ccc3ccccc3n2)c(OC)c1`, for which the growth in the test with SK-MEL-2 melanoma is 48.3%; in the test with EKVX NSCLC, 79.3%; with SN12C renal, 80.1%; in the test on TK-10 renal, 111%; in the test with ACHN renal it was 87%; in the test with CAKI-1 renal it was 73.6%. Further, the growth in the test on A498 renal was 59.5%; in the test on CCRF-CEM leukemia, 49%; in the test with MOLT-4 leukemia, 58.3%; with SR leukemia, 29.4%; in the test with RPMI-8226 leukemia it was 74.7%; in the test on OVCAR-8 ovarian, 92.5%. Further, the growth in the test with OVCAR-5 ovarian is 86.5%; with SK-OV-3 ovarian, 88.6%; in the test on IGROV1 ovarian it was 59.9%; in the test with OVCAR-3 ovarian it was 74%; in the test on HS 578T breast, 85.5%; in the test with NCI/ADR-RES ovarian, 49.7%.

`C/C(=N\O)c1ccc(NC(=O)CSc2nnc(-c3cc(-c4ccc(S(C)(=O)=O)cc4)nc4ccccc34)n2-c2ccccc2)cc1`: the growth in the test with SK-MEL-2 melanoma is 100%; in the test with EKVX NSCLC, 84.7%; in the test with SN12C renal it was 89.2%; with TK-10 renal, 107%; with ACHN renal it was 90.8%; with CAKI-1 renal, 73.8%. The growth in the test on A498 renal was 53.1%; in the test on CCRF-CEM leukemia, 68.2%; in the test with MOLT-4 leukemia it was 57.9%; in the test with SR leukemia it was 62.4%; with RPMI-8226 leukemia it was 48.2%; in the test on OVCAR-8 ovarian it was 82.6%. Also, the growth in the test on OVCAR-5 ovarian was 97.3%; with OVCAR-4 ovarian it was 98.7%; in the test on SK-OV-3 ovarian, 115%; in the test on IGROV1 ovarian, 80.9%; in the test on OVCAR-3 ovarian it was 102%; in the test with HS 578T breast, 73.4%. Also, in the test with NCI/ADR-RES ovarian, the growth was 96.8%.

Turning to `C=C(C)[C@@H]1CCC[C@]2(C(=O)N3CCN(C)CC3)CC[C@]3(C)[C@@H](CC[C@@H]4[C@@]5(C)CC/C(=N\NC(=O)c6ccncc6)C(C)(C)[C@@H]5CC[C@]43C)[C@@H]12`, the growth in the test on SK-MEL-2 melanoma was 106%; with EKVX NSCLC it was 111%; with SN12C renal, 80.1%; in the test with TK-10 renal it was 116%; in the test on ACHN renal, 88.3%; in the test with CAKI-1 renal it was 80.7%. Moreover, the growth in the test on A498 renal is 119%; in the test with CCRF-CEM leukemia, 25.9%; in the test with MOLT-4 leukemia, 55.9%; in the test with SR leukemia it was 7.99% (active); with RPMI-8226 leukemia, 78.2%; with OVCAR-8 ovarian, 96.7%. Besides, the growth is 80.1% in the test on OVCAR-5 ovarian; 91.5% in the test on OVCAR-4 ovarian; 109% in the test on SK-OV-3 ovarian; 82.7% with IGROV1 ovarian; 103% with HS 578T breast; 99.3% in the test with NCI/ADR-RES ovarian.
